Compound activity: PubChem, National Center for Advancing Translational Sciences (NCATS)
A selection: hits, their analogues and other compounds. The true share with any hit is near 12%.
BAZ2B block: qHTS Assay for Inhibitors of BAZ2B; 360,000 compounds, 4.4% hits; AID 504333, 2011; AlphaScreen BAZ2B-H3K14Ac peptide displacement; Potency, µM (highest dose often 114 µM), usual class: inhibitors; Bromodomain adjacent to zinc finger domain protein 2B (Homo sapiens), Q9UIF8; further: nearly all actives have a fitted effect of over 60% in size
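AlphaScreen displacement of biotin-H3(5-23)K14Ac peptide (50 nM final) from BAZ2B (50 nM final) in PBS pH 7.4, 0.01% Tween-20; complex preformed 30 min RT, then compounds (top 110 uM) 30 min RT, beads 20 min dark.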
L3MBTL1 inh: qHTS Assay for the Inhibitors of L3MBTL1 | AlphaScreen L3MBTL1–H3K9me1 peptide binding | AID 485360, 2010 | Potency, µM (series often up to 57.1 µM), most hits filed as inhibitors | 230,000 compounds, 0.66% hits; further: nearly all actives have a fitted effect of over 60% in size
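L3MBTL1 50 nM + b-AHA-H3(1-15)K9me1 75 nM, 30 min RT; compound added, 30 min RT; streptavidin donor/Ni-chelate acceptor beads 10 ug/mL each final, 30 min RT dark; AlphaScreen read.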
G9a block: qHTS Assay for Inhibitors of Histone Lysine Methyltransferase G9a. Histone-lysine N-methyltransferase EHMT2 (Homo sapiens), Q96KQ7. G9a H3K9 monomethylation, AlphaScreen, 2 h. Potency, µM (highest dose often 102 µM), usual class: inhibitors. 350,000 compounds, 8.8% hits. AID 504332, 2011; further: nearly all actives have a fitted effect of over 75% in size
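Readings reflect AlphaScreen signal from monomethyl-H3K9 antibody detection. HMT at 20 nM; substrate b-H3K9 500 nM; cofactor SAM 20 uM; 2 h RT reaction; compounds tested as titrations in qHTS with 15 min preincubation.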
HP1b chromo inh: HTS for Inhibitors of HP1-beta Chromodomain Interactions with Methylated Histone Tails | Chromobox protein homolog 1 (Homo sapiens), P83916 | 390,000 compounds, 0.56% hits | AlphaScreen HP1-beta / biotin-H3K9me3 peptide binding | AID 540317, 2011 | Potency, µM (titrated, usually from 114 µM), usual class: inhibitors; further: nearly all actives have a fitted effect of over 70% in size
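HP1-beta protein (50 nM final) preincubated 30 min at room temperature with biotinylated H3(1-18)K9me3 peptide (50 nM) in PBS pH 7.4, 0.01% Tween-20, then compound added for 30 min. AlphaScreen streptavidin donor/nickel chelate acceptor beads (10 ug/mL final), 30 min dark, luminescence read.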
Sfp PPTase inh: qHTS Assay for Inhibitors of Bacillus subtilis Sfp phosphopantetheinyl transferase (PPTase). 310,000 compounds, 3.5% hits. Biochemical Sfp PPTase activity, qHTS. AID 1490, 2009. Potency, µM, actives largely listed as inhibitors;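 further: the enzyme is Sfp with the accession as filed and its product quenches rhodamine fluorescence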
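Reaction rates are the 30-min fluorescence difference (ex 525, em 598 nm) in wells containing 15 nM Sfp, 5 uM rhodamine-CoA and 12.5 uM BHQ-2-YbbR at pH 7.6 with 10 mM MgCl2.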
JMJD2A Tudor: qHTS Assay for Inhibitors of JMJD2A-Tudor Domain; AlphaScreen JMJD2A-Tudor / H3K4me3 peptide binding; 390,000 compounds, 4.4% hits; Potency, µM (titrated, usually from 114 µM), hits mostly inhibitors; Lysine-specific demethylase 4A (Homo sapiens), O75164; AID 504339, 2011; further: nearly all actives have a fitted effect of over 50% in size
Target sequence (O75164 whole entry, looked up, the tested form may be a part): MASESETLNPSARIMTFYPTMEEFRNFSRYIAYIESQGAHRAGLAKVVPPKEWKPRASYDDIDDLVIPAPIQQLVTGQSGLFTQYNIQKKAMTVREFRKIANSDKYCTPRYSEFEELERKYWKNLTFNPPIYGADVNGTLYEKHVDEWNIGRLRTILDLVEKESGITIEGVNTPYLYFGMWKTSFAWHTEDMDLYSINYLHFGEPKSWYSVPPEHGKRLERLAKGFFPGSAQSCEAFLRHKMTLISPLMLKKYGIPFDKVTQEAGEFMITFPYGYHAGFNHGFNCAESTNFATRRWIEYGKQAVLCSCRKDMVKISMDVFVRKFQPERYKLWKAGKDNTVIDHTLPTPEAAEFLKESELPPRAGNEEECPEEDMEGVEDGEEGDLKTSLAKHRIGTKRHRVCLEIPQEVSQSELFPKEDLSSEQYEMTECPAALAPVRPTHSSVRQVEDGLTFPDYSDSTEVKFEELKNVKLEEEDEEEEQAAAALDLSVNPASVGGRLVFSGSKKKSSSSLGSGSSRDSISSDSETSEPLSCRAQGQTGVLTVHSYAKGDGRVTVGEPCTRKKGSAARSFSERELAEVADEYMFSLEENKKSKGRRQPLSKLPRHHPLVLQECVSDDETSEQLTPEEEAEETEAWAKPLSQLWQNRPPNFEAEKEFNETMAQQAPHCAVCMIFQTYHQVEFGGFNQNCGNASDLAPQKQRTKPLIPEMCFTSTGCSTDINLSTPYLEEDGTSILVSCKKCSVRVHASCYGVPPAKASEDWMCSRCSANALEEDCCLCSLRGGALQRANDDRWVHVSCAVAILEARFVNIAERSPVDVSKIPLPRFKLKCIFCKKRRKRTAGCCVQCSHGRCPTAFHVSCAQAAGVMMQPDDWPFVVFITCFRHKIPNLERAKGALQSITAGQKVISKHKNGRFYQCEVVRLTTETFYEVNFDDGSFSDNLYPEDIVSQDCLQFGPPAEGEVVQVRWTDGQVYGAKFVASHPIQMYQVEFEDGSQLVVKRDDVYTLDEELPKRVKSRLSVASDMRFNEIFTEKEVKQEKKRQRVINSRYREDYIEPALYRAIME
Hits are given with their value; ! = repeats disagree; [ ] = remark or other dose. The call rests on the fitted dose curve; in most records, active means well fitted curve in the direction sought with a large enough effect; inconclusive means small, poorly fitted or top-dose-only effect, or another doubt; inactive means no such curve, though single readings can be large; an effect the other way counts as inactive or inconclusive.

`C=CC(C)=C[C@@]1(C)SC(=O)C(C)=C1O` gave G9a block inactive.
For CCc1cnc2c(c1SC(C(C)=O)C(=O)N(C)C)c(=O)n(C)c(=O)n2C (stereo not drawn) the results were BAZ2B block inactive, G9a block 4.5µM, HP1b chromo inh inconclusive and JMJD2A Tudor 28µM.
`Clc1ccc(/C=N/c2c(-c3ccco3)nc3ccccn23)cc1` gave BAZ2B block inconclusive, G9a block inconclusive, HP1b chromo inh inconclusive, Sfp PPTase inh inactive and JMJD2A Tudor 45µM.
For COc1ccccc1CNS(=O)(=O)c1c(C(=O)N2CCC(C)CC2)c(C)n(C)c1C the results were BAZ2B block inactive, G9a block inactive, HP1b chromo inh inactive and JMJD2A Tudor inactive.
`COc1ccc(CNC(=O)N2CCN(c3cccc(C)c3C)CC2)cc1OC` gave BAZ2B block inactive, G9a block inactive, HP1b chromo inh inactive, Sfp PPTase inh inactive and JMJD2A Tudor inactive.
Screening COc1ccc(Br)cc1/C=N/N1C(=O)CSC1=S returned BAZ2B block inconclusive, G9a block 79µM, HP1b chromo inh inconclusive, Sfp PPTase inh inactive and JMJD2A Tudor inconclusive.
For C=CCNC(=S)N/N=C(\C)c1cccc(OC)c1 the results were BAZ2B block inactive, L3MBTL1 inh inactive, G9a block inactive, HP1b chromo inh inactive, Sfp PPTase inh inactive and JMJD2A Tudor inactive.
Screening O=C(Nc1ccccc1)Nc1cccc2nsnc12 returned BAZ2B block inactive, L3MBTL1 inh inactive, G9a block inactive[12.7 µM], HP1b chromo inh inactive, Sfp PPTase inh 63µM and JMJD2A Tudor inactive.
Screening O=C(NCc1ccccc1)/C(=C\c1ccccc1)NC(=O)c1ccco1 returned BAZ2B block inactive, G9a block inactive, HP1b chromo inh inactive, Sfp PPTase inh inactive and JMJD2A Tudor inactive.
`CCCCN(CC)CCNC(=O)CCn1cnc2onc(-c3ccc(F)cc3)c2c1=O` gave BAZ2B block inactive, G9a block inactive, HP1b chromo inh inactive and JMJD2A Tudor inactive.
`O=c1cc(-c2ccccc2)oc2cc(O[C@@H]3O[C@H](CO)[C@@H](O)[C@H](O)[C@H]3O)c(O)c(O)c12` gave Sfp PPTase inh 50µM.
O=C(Cn1ccn(-c2cccc(Cl)c2)c(=O)c1=O)NCCc1ccccc1 was read as BAZ2B block inactive, G9a block inconclusive, HP1b chromo inh inactive and JMJD2A Tudor inactive.
Screening O=C1N[C@@H](Cc2ccccc2)C(=O)N1CCN1CCOCC1 returned BAZ2B block inactive, G9a block inconclusive, HP1b chromo inh inactive, Sfp PPTase inh inactive and JMJD2A Tudor inactive.
For O=C(CCn1c(=S)[nH]c2ccccc2c1=O)NCCc1ccccc1 the results were G9a block inactive, HP1b chromo inh inactive, Sfp PPTase inh inactive and JMJD2A Tudor inactive.
For Cc1ccc(/C=C2\SC(=S)N(CCCC(=O)Nc3ccccn3)C2=O)cc1 the results were BAZ2B block inconclusive, L3MBTL1 inh inactive, G9a block 71µM, HP1b chromo inh inactive, Sfp PPTase inh inactive and JMJD2A Tudor inconclusive.
For O=C(NNC(=S)Nc1ccc(Cl)cc1)c1cccs1 the results were BAZ2B block inactive, L3MBTL1 inh inactive, G9a block 25.1µM, HP1b chromo inh inactive, Sfp PPTase inh inactive and JMJD2A Tudor inactive.
